Experimental findings from paper PMC5700166 are described below.

Numbering of substitutions follows the chain as printed.

What all share (experiment): protein-binding microarray (PBM); PBM: ~300 nM protein, 6 mM HEPES pH 7.8, 80 mM KCl, 0.5 mM EDTA, 0.5 mM EGTA, 6% glycerol, 35 ng/ul poly-dIdC, 1% milk, 1 h, room temperature; Ap Aiptasia and Nv Nematostella (sea anemones) / Co Capsaspora / Aq Amphimedon (sponge) / Dm Drosophila / Hu human; RHD is the Rel homology domain; high values mean tight binding
What all share (conditions): dsDNA, one strand shown

In one experiment the target is T1, GST-Ap-NF-kB RHD (Exaiptasia pallida (Aiptasia), UniProt A0A913YAJ5 2-422).
T1 sequence: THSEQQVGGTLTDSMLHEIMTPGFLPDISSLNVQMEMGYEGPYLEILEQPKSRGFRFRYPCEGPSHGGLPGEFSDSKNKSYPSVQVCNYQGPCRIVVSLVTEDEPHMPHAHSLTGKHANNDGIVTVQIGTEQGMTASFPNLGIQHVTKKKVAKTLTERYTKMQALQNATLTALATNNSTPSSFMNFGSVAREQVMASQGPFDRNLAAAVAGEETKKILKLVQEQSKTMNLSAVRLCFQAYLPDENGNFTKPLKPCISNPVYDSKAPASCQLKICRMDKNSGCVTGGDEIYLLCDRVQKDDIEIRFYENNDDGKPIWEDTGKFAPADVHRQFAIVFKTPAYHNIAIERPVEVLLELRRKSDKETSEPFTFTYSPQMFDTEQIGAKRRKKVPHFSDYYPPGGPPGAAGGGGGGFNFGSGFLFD

For experiment [1], the target named is T2, GST-Nv-NF-kB (Cys allele) (Nematostella vectensis, UniProt E5G601 2-411).
T2 sequence: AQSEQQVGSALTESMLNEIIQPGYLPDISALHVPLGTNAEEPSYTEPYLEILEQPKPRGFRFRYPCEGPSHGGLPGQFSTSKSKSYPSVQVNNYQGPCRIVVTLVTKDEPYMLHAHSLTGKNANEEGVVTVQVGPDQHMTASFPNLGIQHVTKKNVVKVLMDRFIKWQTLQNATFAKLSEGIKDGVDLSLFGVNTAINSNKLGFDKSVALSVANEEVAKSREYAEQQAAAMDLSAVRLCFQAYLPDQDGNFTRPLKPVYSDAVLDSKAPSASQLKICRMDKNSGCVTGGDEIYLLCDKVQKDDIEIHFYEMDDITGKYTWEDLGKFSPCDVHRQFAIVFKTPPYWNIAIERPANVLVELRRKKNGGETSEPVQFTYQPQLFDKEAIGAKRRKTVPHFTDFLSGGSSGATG

The target of experiment [2] is T3, GST-Nv-NF-kB (Ser allele) (Nematostella vectensis, UniProt A7UNT2 2-411).
T3 sequence: T2 sequence with Q21R, C66S, S207N, E215Q, V217A, E225K, A268E, D399E

In the next experiment the target is T4, GST-Co-NF-kB (Capsaspora owczarzaki, UniProt F1ARL5 200-546).
T4 sequence: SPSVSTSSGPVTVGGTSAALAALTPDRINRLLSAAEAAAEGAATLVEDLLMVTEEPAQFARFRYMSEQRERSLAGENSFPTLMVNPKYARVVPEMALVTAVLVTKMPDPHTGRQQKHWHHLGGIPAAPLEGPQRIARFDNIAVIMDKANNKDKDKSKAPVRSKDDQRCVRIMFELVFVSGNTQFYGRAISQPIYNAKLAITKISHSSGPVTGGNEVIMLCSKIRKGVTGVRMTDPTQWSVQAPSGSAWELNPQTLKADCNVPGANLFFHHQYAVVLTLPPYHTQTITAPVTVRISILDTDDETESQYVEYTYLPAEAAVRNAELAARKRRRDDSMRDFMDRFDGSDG

In a further experiment the target is T5, GST-Dm-Relish (Drosophila melanogaster, UniProt Q94527 99-473).
T5 sequence: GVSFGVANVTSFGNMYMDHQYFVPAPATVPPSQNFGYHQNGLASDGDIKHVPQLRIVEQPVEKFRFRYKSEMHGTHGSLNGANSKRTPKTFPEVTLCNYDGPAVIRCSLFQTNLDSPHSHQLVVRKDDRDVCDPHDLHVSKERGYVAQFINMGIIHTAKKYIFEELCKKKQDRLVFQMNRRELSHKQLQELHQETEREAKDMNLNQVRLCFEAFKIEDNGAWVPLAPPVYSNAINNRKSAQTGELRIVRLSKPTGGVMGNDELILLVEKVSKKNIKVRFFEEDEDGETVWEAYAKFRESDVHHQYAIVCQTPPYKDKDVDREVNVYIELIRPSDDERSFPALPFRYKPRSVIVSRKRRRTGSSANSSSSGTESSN

A further experiment concerns the target T6, GST-Aq-NF-kB (Amphimedon queenslandica, UniProt A9Y5G7 2-389).
T6 sequence: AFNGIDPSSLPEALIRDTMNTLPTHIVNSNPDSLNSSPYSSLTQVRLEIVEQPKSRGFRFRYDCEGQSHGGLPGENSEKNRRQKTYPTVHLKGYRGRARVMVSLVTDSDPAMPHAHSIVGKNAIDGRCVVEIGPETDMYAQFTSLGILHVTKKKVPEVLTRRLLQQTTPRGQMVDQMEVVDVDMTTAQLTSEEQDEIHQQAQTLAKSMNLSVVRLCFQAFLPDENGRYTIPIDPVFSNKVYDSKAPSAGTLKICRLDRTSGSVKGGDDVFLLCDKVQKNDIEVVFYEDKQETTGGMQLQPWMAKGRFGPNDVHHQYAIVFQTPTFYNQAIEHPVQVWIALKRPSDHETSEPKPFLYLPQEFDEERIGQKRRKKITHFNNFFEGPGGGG

For another experiment, the target named is GST-Hu-p50 (Homo sapiens, UniProt P19838 7-356).
Chain of GST-Hu-p50 (P19838 7-356): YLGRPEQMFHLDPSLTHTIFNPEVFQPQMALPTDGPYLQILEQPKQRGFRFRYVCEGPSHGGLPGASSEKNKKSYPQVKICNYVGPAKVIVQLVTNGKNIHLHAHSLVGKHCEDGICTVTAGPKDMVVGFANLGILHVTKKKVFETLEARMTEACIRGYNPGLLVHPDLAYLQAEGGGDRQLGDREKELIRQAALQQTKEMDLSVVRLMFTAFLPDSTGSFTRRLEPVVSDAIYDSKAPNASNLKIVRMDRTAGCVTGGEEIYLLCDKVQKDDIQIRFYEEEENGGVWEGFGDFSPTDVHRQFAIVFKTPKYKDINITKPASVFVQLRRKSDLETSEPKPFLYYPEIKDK

As for “CCGATTAACATCAAAAAGACCCCTGATGTTAATCGGGTCTTGATTCGCTTGACGCTGCTG”, the binding signal with GST-Ap-NF-kB RHD worked out at 4.67 z-score; in experiment [1], 4.44 z-score; in experiment [2], 3.31 z-score; with GST-Co-NF-kB it was 1.92 z-score; in the experiment with GST-Dm-Relish, 6.3 z-score; with GST-Aq-NF-kB, 5.55 z-score. This sequence also registered a binding signal with GST-Hu-p50 of 4.67 z-score.

For “CCGATTAACATCAGGGCGCCCCCTGATGTTAATCGGGTCTTGATTCGCTTGACGCTGCTG”, the binding signal with GST-Ap-NF-kB RHD turned out to be 6.07 z-score; in experiment [1] it was 4.59 z-score; in experiment [2], 3.38 z-score; with GST-Co-NF-kB it was 1.95 z-score; with GST-Dm-Relish it was 5.55 z-score; with GST-Aq-NF-kB, 7.98 z-score. Also, the binding signal with GST-Hu-p50 turned out to be 4.97 z-score.

In the case of “CCGATTAACATCACATCTCCCCCTGATGTTAATCGGGTCTTGATTCGCTTGACGCTGCTG”, the binding signal worked out at 6.34 z-score with GST-Ap-NF-kB RHD; 4.75 z-score in experiment [1]; 5.94 z-score in experiment [2]; 7.54 z-score in the experiment with GST-Co-NF-kB; 2.35 z-score with GST-Dm-Relish; 4.36 z-score in the experiment with GST-Aq-NF-kB. The sequence further came in with a binding signal with GST-Hu-p50 of 5.73 z-score.

“CCGATTAACATCAGGCGATCCCCTGATGTTAATCGGGTCTTGATTCGCTTGACGCTGCTG”: the binding signal stood at 5.05 z-score with GST-Ap-NF-kB RHD; 4.17 z-score in experiment [1]; 5.07 z-score in experiment [2]; 1.58 z-score with GST-Co-NF-kB; 6.53 z-score in the experiment with GST-Dm-Relish; 5.06 z-score with GST-Aq-NF-kB. In the experiment with GST-Hu-p50, this sequence returned a binding signal of 3.98 z-score.

For “CCGATTAACATCATTTCCCTTGCTGATGTTAATCGGGTCTTGATTCGCTTGACGCTGCTG”, the binding signal came to 2.33 z-score in the experiment with GST-Ap-NF-kB RHD; 3.78 z-score in experiment [1]; 3.79 z-score in experiment [2]; 1.62 z-score with GST-Co-NF-kB; 1.3 z-score in the experiment with GST-Dm-Relish; 3.29 z-score with GST-Aq-NF-kB. The same sequence had a binding signal with GST-Hu-p50 of 2.9 z-score.

On to “CCGATTAACATCAGGGAAAGCCCTGATGTTAATCGGGTCTTGATTCGCTTGACGCTGCTG”, for which the binding signal was determined as 6.37 z-score with GST-Ap-NF-kB RHD; 8.76 z-score in experiment [1]; 4.62 z-score in experiment [2]; 1.84 z-score with GST-Co-NF-kB; 7.96 z-score in the experiment with GST-Dm-Relish; 8.88 z-score with GST-Aq-NF-kB. In the experiment with GST-Hu-p50, this sequence gave a binding signal of 4.93 z-score.

Regarding “CCGATTAACATCAGACATTCCCCTGATGTTAATCGGGTCTTGATTCGCTTGACGCTGCTG”, the binding signal with GST-Ap-NF-kB RHD was determined as 7.03 z-score; in experiment [1], 8.78 z-score; in experiment [2], 8.26 z-score; in the experiment with GST-Co-NF-kB, 5.38 z-score; in the experiment with GST-Dm-Relish it was 4.78 z-score; in the experiment with GST-Aq-NF-kB, 6.59 z-score. For the same sequence, the binding signal in the experiment with GST-Hu-p50 is 5.51 z-score.

On to “CCGATTAACATCAGGGGATTTGATGATGTTAATCGGGTCTTGATTCGCTTGACGCTGCTG”, for which the binding signal amounted to 6.34 z-score in the experiment with GST-Ap-NF-kB RHD; 6.28 z-score in experiment [1]; 8.85 z-score in experiment [2]; 2.37 z-score in the experiment with GST-Co-NF-kB; 4.27 z-score with GST-Dm-Relish; 4.26 z-score with GST-Aq-NF-kB. The same sequence came in with a binding signal with GST-Hu-p50 of 6.12 z-score.

As for “CCGATTAACATCAGGGAATACCCTGATGTTAATCGGGTCTTGATTCGCTTGACGCTGCTG”, the binding signal in the experiment with GST-Ap-NF-kB RHD was 8.89 z-score; in experiment [1], 11.2 z-score; in experiment [2], 8.44 z-score; in the experiment with GST-Co-NF-kB, 3.79 z-score; with GST-Dm-Relish, 9.63 z-score; with GST-Aq-NF-kB, 10.2 z-score. For the same sequence, the binding signal in the experiment with GST-Hu-p50 is 6.01 z-score.

On to “CCGATTAACATCAAATAATCCCCTGATGTTAATCGGGTCTTGATTCGCTTGACGCTGCTG”, for which the binding signal in the experiment with GST-Ap-NF-kB RHD was determined as 8.76 z-score; in experiment [1] it was 10 z-score; in experiment [2], 10.6 z-score; with GST-Co-NF-kB, 5.91 z-score; with GST-Dm-Relish, 7.99 z-score; with GST-Aq-NF-kB, 7.75 z-score. In the experiment with GST-Hu-p50, this sequence showed a binding signal of 6.78 z-score.

As to “CCGATTAACATCAGAAGTTCCCCTGATGTTAATCGGGTCTTGATTCGCTTGACGCTGCTG”, the binding signal amounted to 7.97 z-score with GST-Ap-NF-kB RHD; 8.26 z-score in experiment [1]; 8.1 z-score in experiment [2]; 7.36 z-score with GST-Co-NF-kB; 8 z-score in the experiment with GST-Dm-Relish; 7.04 z-score in the experiment with GST-Aq-NF-kB. Moreover, in the experiment with GST-Hu-p50, the binding signal is 5.84 z-score.

As for “CCGATTAACATCAAGGGGGGTATTGATGTTAATCGGGTCTTGATTCGCTTGACGCTGCTG”, the binding signal was 6 z-score with GST-Ap-NF-kB RHD; 4.4 z-score in experiment [1]; 3.99 z-score in experiment [2]; 4.22 z-score with GST-Co-NF-kB; 5.14 z-score with GST-Dm-Relish; 5.2 z-score with GST-Aq-NF-kB. The sequence further showed a binding signal in the experiment with GST-Hu-p50 of 4.8 z-score.
